Bioassay records from PubChem BioAssay.
HIF-2a block = inhibitors of HIF-2a. 786-0 RCC cells HIF-2a reporter, luciferase luminescence, overnight. hit rate 0.72% among 360,000. AID 624352. inhibition, % at 18.8 µM;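 active = inhibition of the luminescence signal of 40% or more relative to plate controls, in a single-dose primary screen at 18.75 µM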
Peg3 promoter = reduces Peg3 promoter-driven luciferase expression in HeLa; hit rate 1.7% among 360,000; inhibition, % at 20 µM; HeLa PEG-Prom luciferase reporter, luminescence, overnight;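 active = inhibition of at least 50% at 20 µM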
CF NFkB block = inhibitors of cystic fibrosis induced NF-kB; KKLEB NF-kB-GFP reporter, PAF-induced, GFP fluorescence overnight; inhibition, % at 5 µM; hit rate 0.86% among 360,000;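 active = at least 50% inhibition at 5 µM, scaled per plate between neutral and stimulator controls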;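 note: PAF is a Pseudomonas aeruginosa culture filtrate used as stimulus; plate controls were PAF-stimulated DMSO wells for no effect and unstimulated DMSO wells for full effect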
KKLEB tox = reduces viability of KKLEB cystic fibrosis airway cells | KKLEB CF airway cells viability, ATPlite luminescence, overnight; hits give low values; cells stimulated with P. aeruginosa culture filtrate | activity change (cytotoxicity), % at 5 µM | hit rate 0.36% among 360,000 | AID 602141;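 active = corrected activity change at or below -50% at 5 µM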
TRPM1 prom inh = MITF TRPM1 promoter inhibition in SK-MEL-5 cells; inhibition, % at 12.5 µM; SK-MEL-5 TRPM1 promoter luciferase, 24 h; AID 488899; hit rate 0.83% among 330,000;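 active = mean inhibition across replicates of 60% or more, whatever share of single replicates reaches that level; inconclusive = some that reach 60%, reason not given; inactive = mean inhibition across replicates below 60%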
Shn3 inh set2 = inhibitors of Schnurri-3 3'UTR reporter in osteoblasts; AID 588674; inhibition, % at 12.5 µM; Clone20 osteoblast Shn3 3'UTR firefly luciferase, 24 h; hit rate 0.52% among 360,000;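 active = mean inhibition of at least 75% with every replicate also reaching 75%; inconclusive = mean inhibition at least 75% but some replicate below; inactive = mean inhibition below 75%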;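 note: 0% = median of neutral control wells and 100% = pilot-screen positive control compound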
Mdm2-MdmX confirm = Mdm2/MdmX (human) interaction inhibition, confirmed; SaOS-2 split-luciferase Mdm2/MdmX complementation, luminescence; inhibition, % at 8 µM; hit rate 99% among 740; shares compounds with HIF-2a block;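 active = mean inhibition of the luminescence signal across two replicates at or above 26 percent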
Target sequence (O15151 whole entry, looked up): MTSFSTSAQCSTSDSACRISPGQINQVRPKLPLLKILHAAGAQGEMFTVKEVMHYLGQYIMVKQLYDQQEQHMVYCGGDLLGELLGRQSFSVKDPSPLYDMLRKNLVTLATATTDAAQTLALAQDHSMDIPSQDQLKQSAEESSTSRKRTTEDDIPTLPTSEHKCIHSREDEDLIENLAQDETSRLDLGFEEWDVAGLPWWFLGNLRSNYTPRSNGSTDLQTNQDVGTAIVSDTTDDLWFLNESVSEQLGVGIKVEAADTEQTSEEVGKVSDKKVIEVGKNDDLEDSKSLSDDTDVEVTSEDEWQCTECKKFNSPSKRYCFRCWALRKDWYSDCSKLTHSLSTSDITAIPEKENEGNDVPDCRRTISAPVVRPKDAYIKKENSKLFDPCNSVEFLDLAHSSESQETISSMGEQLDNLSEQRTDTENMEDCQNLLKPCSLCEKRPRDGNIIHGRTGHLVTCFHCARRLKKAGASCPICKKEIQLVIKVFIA
Target sequence (Q00987 whole entry, looked up): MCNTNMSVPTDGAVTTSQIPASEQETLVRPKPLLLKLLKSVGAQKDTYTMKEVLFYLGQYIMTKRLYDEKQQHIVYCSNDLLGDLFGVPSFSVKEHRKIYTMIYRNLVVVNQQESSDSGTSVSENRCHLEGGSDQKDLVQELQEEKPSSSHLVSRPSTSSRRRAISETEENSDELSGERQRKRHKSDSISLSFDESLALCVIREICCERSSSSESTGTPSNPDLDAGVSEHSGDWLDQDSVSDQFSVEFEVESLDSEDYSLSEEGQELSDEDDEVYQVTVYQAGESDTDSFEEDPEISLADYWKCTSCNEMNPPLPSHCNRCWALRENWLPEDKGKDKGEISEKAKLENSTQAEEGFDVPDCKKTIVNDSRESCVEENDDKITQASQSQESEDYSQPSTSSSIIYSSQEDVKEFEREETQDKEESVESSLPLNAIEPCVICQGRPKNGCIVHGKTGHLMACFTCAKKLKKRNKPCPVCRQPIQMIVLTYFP
HIF-2a conf = confirmation of HIF-2a inhibitors; shares compounds with HIF-2a block; 786-0 RCC cells, HIF-2a luciferase reporter luminescence, overnight; inhibition, % at 18.8 µM; hit rate 56% among 1,800; AID 651580;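 active = mean inhibition across four replicates of at least 40 percent at the single tested concentration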
HIF-1a cs = inhibits HIF-1a reporter, a counter-screen for HIF-2a inhibitors; shares compounds with HIF-2a block; MiaPaCa-2 HIF-1a luciferase reporter, desferoxamine, overnight; inhibition, % at 18.8 µM; hit rate 72% among 1,800; AID 651589;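 active = mean inhibition of the reporter signal across four replicates at the single tested dose of 50% or more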
Active calls of the source: *; u = inconclusive; x = no result shown. A selection: hits, their analogues and other compounds. The true share with any hit is near 2.7%.

SMILES | HIF-2a block | Peg3 promoter | CF NFkB block | KKLEB tox | TRPM1 prom inh | Shn3 inh set2 | HIF-2a conf | HIF-1a cs | others
CCN(CC)CCNC(=O)c1ccc(N2CCCCC2)c(NS(=O)(=O)c2ccc(C)cc2)c1 | -7.4 | 33.2 | 17.5 | -19.0 | -7.8 | -3.5 | x | x
O=S(=O)(c1ccc(Cl)cc1)c1snnc1-c1ccccc1 | 58.0* | 93.4* | 40.4 | -3.3 | 82.6* | 79.0 | 62.5* | 102.7* | Mdm2-MdmX confirm=103.2*
COc1ccc(C2CC(c3ccc(Cl)cc3)=NN2c2ccc(S(N)(=O)=O)cc2)cc1 (centres undefined) | -23.4 | 23.9 | 23.8 | -7.3 | -8.6 | 12.0 | x | x
O=C(Nc1cccc(C(F)(F)F)c1)Nc1ccc(N2CCCC2)c(S(=O)(=O)Nc2ccccc2Cl)c1 | -4.1 | 63.7* | 58.7* | -57.6* | 71.9* | 92.0* | x | x | Mdm2-MdmX confirm=102.0*
Cc1ccc(S(=O)(=O)N2CCC(=O)CC2)cc1 | 7.7 | 14.0 | -15.0 | 12.0 | 3.7 | 13.4 | x | x
O=C(NNC(=S)Nc1ccc(Cl)c(Cl)c1)c1ccccn1 | -166.5 | 18.1 | 35.9 | -29.5 | 39.8 | 91.6* | x | x | Mdm2-MdmX confirm=85.0*
CCc1nc2ccc(C(=O)Nc3cccc(OCC(=O)N(C)C)c3)cn2c1N(C)C(=O)c1cccc(OC)c1 | 10.0 | -6.5 | 14.8 | -10.6 | x | -8.8 | x | x
C[C@@H](O)CNC(=O)c1[nH]cnc1C(=O)Nc1ccc(CNC(=O)OC(C)(C)C)cc1 | 10.5 | 27.7 | -6.6 | 7.5 | x | -1.4 | x | x
CC(C)(C)OC(=O)N1CCC2(CC1)C(C#N)=C(N)OC1=C2C(=O)CCC1 | 18.3 | 3.7 | -13.5 | -0.7 | -0.6 | -14.7 | x | x
COC(=O)CCSc1cc(NCCOC(C)=O)c([N+](=O)[O-])c2nonc12 | 13.2 | 10.2 | 16.9 | -0.1 | -2.4 | -28.3 | x | x
Cc1ccc(Nc2c(-c3ccccn3)nc3cc(C)ccn23)cc1 | -14.1 | 39.4 | 43.4 | -33.0 | 64.1* | 94.9* | x | x | Mdm2-MdmX confirm=88.2*
CCOC(=O)c1ccc(S(=O)(=O)N2CCC(N3CCCCCC3)CC2)cc1 | 2.9 | 1.1 | -10.9 | -7.3 | x | 2.4 | x | x
Cc1cccc(Oc2sc(C(=O)c3ccccc3)c(N)c2C#N)c1 | 43.3* | 42.2 | 36.6 | -26.4 | 2.9 | -4.5 | 19.5 | 42.7
O=[N+]([O-])c1ccc2nc(Cl)nc(-c3ccccc3)c2c1 | 19.3 | 20.2 | -21.2 | 5.9 | 13.5 | -77.3 | x | x | Mdm2-MdmX confirm=101.2*
NC1=NC(=O)/C(=C/c2cccs2)S1 | -46.5 | -16.0 | 9.5 | 1.6 | -18.5 | -15.2 | x | x
OCC1(Cc2cccc(C(F)(F)F)c2)CCN(Cc2cc(F)cc(F)c2)CC1 | 22.0 | 21.1 | 6.4 | -1.7 | 6.1 | 7.0 | x | x
COC(=O)c1ccc(Sc2nnnn2-c2ccccc2)c([N+](=O)[O-])c1 | 40.3* | 35.9 | 44.5 | -8.8 | 52.8 | 15.2 | 3.7 | -14.5
Cc1cc(C)c(C#N)c(N2CCN(C(=O)C3COc4ccccc4O3)CC2)n1 (centres undefined) | -13.4 | 21.7 | -24.0 | -27.4 | -9.2 | 0.0 | x | x
Cc1cccc(/C=C/C(=O)c2ccc([N+](=O)[O-])o2)c1 | 14.4 | 100.8* | 90.3* | -34.6 | x | 21.8 | x | x | Mdm2-MdmX confirm=103.0*
COc1ccc(-c2oc3ccccc3c(=O)c2OC(C)=O)cc1 | -51.1 | -116.7 | 24.4 | 5.4 | -39.8 | -19.7 | x | x | Mdm2-MdmX confirm=92.7*
COc1ccccc1-c1ccccc1C1=CC(=O)CC(C)(C)C1=O | -1.0 | 14.6 | 6.4 | -0.5 | x | 10.7 | x | x
COCCNC(=O)c1c[nH]c2ccc(S(=O)(=O)N3CCc4ccccc43)cc2c1=O | 46.8* | 51.0* | -0.1 | 14.7 | 44.3 | 46.0 | 17.8 | 92.6*
Brc1cc(Br)c2ncnc(N3CCCCC3)c2c1 | 54.2* | 56.4* | 51.6* | -19.8 | 50.6 | 14.9 | 24.9 | 88.2*
OC(c1cc(-c2ccc(C(F)(F)F)cc2)nc(C(F)(F)F)c1)C1CCCCN1 (centres undefined) | 75.3* | 109.2* | 68.0* | -70.5* | 100.0* | 96.5* | 5.4 | 106.5* | Mdm2-MdmX confirm=103.2*
NS(=O)(=O)c1ccc(NC(=O)COC(=O)CCCN2C(=O)c3cccc4cccc(c34)C2=O)cc1 | 8.9 | 0.3 | -0.7 | -7.1 | -5.6 | 7.1 | x | x
SMILES | HIF-2a block | Peg3 promoter | CF NFkB block | KKLEB tox | TRPM1 prom inh | Shn3 inh set2 | HIF-2a conf | HIF-1a cs | others
O=C(Nc1cccc(C(=O)O)c1)Nc1ccccc1Cl | 40.1* | -8.8 | 2.3 | -5.6 | 47.2 | 10.0 | 31.8 | -65.2
COc1ccc(OC)c2sc(NC(=O)CCS(=O)(=O)c3ccccc3)nc12 | 90.1* | 43.9 | 49.8 | -55.4* | x | 17.0 | -31.0 | 56.5*
COc1cc2c(cc1OC)C(c1cc(Br)ccc1F)N(C(=O)CCl)CC2 (centres undefined) | 89.7* | 101.8* | 105.3* | -68.4* | 98.4* | 97.7* | 97.3* | 103.2* | Mdm2-MdmX confirm=103.2*
CCOC(=O)[C@H]1[C@H]2COc3ccc(Br)cc3[C@@H]2N2C(=O)CN(Cc3ccc(OC)cc3)C(=O)[C@@]12C | 16.1 | 23.6 | 0.0 | -18.3 | 0.2 | 18.1 | x | x
O=C(NCc1cc(Cl)cc(Cl)c1)c1ccc2nc([C@H]3C[C@H](O)[C@@H](CO)O3)[nH]c2c1 | 7.4 | -14.7 | -14.8 | -0.4 | x | 5.6 | x | x
COC(=O)c1cc(C(=O)OCC(=O)N2CCCCC2)cc([N+](=O)[O-])c1 | 20.9 | -8.5 | -18.1 | 2.7 | 1.5 | -5.0 | x | x
O=C(CON=C1c2ccccc2-c2ccccc21)NC12CC3CC(CC(C3)C1)C2 | -1.1 | 10.1 | 12.1 | -14.4 | -5.7 | -3.0 | x | x
O=[N+]([O-])c1ccc2nc(-[n+]3c(-c4ccccc4)cc(-c4ccccc4)cc3-c3ccccc3)[nH]c2c1 | 16.1 | 32.2 | 23.3 | -16.6 | 31.5 | 31.6 | x | x
COc1ccc(-c2csc3ncnc(Nc4ccc(O)cc4)c23)cc1 | 21.2 | 2.2 | 32.1 | -2.2 | 13.4 | 18.6 | x | x
CCc1ccc(-c2nc(CS(=O)CC(=O)NCc3ccco3)c(C)o2)cc1 (centres undefined) | 70.1* | 46.0 | -24.7 | 15.5 | 35.2 | 26.5 | 21.9 | 68.8*
COCCN(C(=O)CCl)C(C(=O)NC1CCCCC1)c1ccccc1C (centres undefined) | 65.6* | 60.3* | 32.9 | -21.0 | 78.4* | 14.0 | 23.0 | 91.3*
O=[N+]([O-])c1ccc(Oc2cccc3cccnc23)c([N+](=O)[O-])c1 | 41.2* | -4.8 | -19.5 | -0.1 | 10.0 | -17.9 | 13.8 | -7.6
COc1ccc2ccccc2c1/C=N\NC(=O)c1cccnc1 | -0.7 | -0.8 | -20.8 | -1.6 | x | 2.0 | x | x
Cn1c(N)nc2nc[nH]c2c1=S | 7.1 | -4.5 | 2.2 | -5.9 | 16.8 | -7.1 | x | x
